AGP1-GFP MLPCN = modulators of TOR pathway AGP1-GFP in S. cerevisiae; AID 2066; S. cerevisiae AGP1-GFP multiplex flow cytometry, 3 h; GFP as percent of DMSO wells; GFP response vs DMSO, % at 10 µM; 320,000 compounds, 0.02% hits;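 active means GFP response relative to DMSO above a set limit, near screen average plus 3 SD, cut at about 150% in these data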;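 further: median GFP channel fluorescence of the gated AGP1 strain per well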
CIT2-GFP yeast = alters CIT2-GFP fluorescence in TOR pathway yeast screen; S. cerevisiae CIT2-GFP strain, flow cytometry, 3 h; 100 means same as DMSO wells; AID 2029; 320,000 compounds, 0.065% hits; GFP response vs DMSO, % at 10 µM;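 active means GFP response relative to DMSO above a set limit, near the screen mean plus 3 SD, cut at about 150% in these data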;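 further: ratio of well median GFP fluorescence to mean of DMSO wells on the plate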
MEP2 TOR yeast = modulators of TOR pathway MEP2-GFP in S. cerevisiae; S. cerevisiae MEP2-GFP strain, flow cytometry GFP, 3 h; 100% = DMSO control level; GFP response vs DMSO, % at 10 µM; 330,000 compounds, 0.51% hits;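 active means GFP response versus DMSO above a set limit, roughly screen mean plus 3 SD, cut at about 180% in these data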;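 further: median GFP fluorescence of the barcode-gated MEP2-GFP cells per well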
LAP4-GFP MLPCN = modulators of TOR pathway LAP4-GFP in S. cerevisiae; GFP response vs DMSO, % at 10 µM; 320,000 compounds, 0.34% hits; AID 2023; S. cerevisiae LAP4-GFP multiplex, flow cytometry GFP, 3 h; median GFP as percent of DMSO wells;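 active means GFP response vs DMSO above a set limit, about the screen mean plus 3 SD, cut at about 150% in these data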
RPL19A-GFP yeast = yeast TOR pathway RPL19A-GFP modulation. S. cerevisiae RPL19A-GFP strain, flow cytometry, 3 h; stronger effect = lower value. percent response vs DMSO, % at 10 µM. 330,000 compounds, 0.3% hits;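 active means percent response vs DMSO below 50%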;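 further: median channel GFP fluorescence of the barcoded RPL19A-GFP strain; ratio of sample median GFP to plate DMSO average so 100% = DMSO; lower means less RPL19A-GFP as with rapamycin TOR inhibition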
LAP4-GFP pick2 = reconfirmed LAP4-GFP TOR pathway modulator in yeast; shares compounds with LAP4-GFP MLPCN; S. cerevisiae LAP4-GFP strain, flow cytometry GFP, 3 h; GFP response vs DMSO, % at 10 µM; AID 2621; 590 compounds, 20% hits;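 active means GFP signal as percent of the solvent control above about 150%, meaning raised reporter expression, limit read from the data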;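 further: ratio of well median GFP fluorescence to plate DMSO mean so 100% = DMSO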
MEP2 cherry2 = yeast MEP2-GFP modulation, second cherry pick; AID 2622; 590 compounds, 10% hits; GFP response vs DMSO, % at 10 µM; shares compounds with LAP4-GFP MLPCN; S. cerevisiae MEP2-GFP strain, flow cytometry GFP, 3 h;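 active means GFP signal above 150% of the solvent control wells, that is a rise of more than half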;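 further: median channel GFP fluorescence of all gated yeast cells per well; ratio of median GFP to plate DMSO average so 100% = DMSO level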
RPL19A GFP CP2 = yeast RPL19A-GFP TOR reporter modulation, second cherry pick; shares compounds with LAP4-GFP MLPCN; S. cerevisiae RPL19A-GFP strain, flow cytometry GFP, 3 h; stronger effect = lower value; 100% means same as DMSO wells; GFP response vs DMSO, % at 10 µM; 590 compounds, 3% hits; AID 2623;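 active means under 65% GFP response relative to DMSO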;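 further: median GFP channel fluorescence per well over the all cells gate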
CIT2 GFP CP2 = yeast CIT2-GFP TOR reporter modulation, second cherry pick; shares compounds with LAP4-GFP MLPCN; S. cerevisiae CIT2-GFP strain, flow cytometry GFP, 3 h; DMSO control wells read 100%; GFP response vs DMSO, % at 10 µM; 590 compounds, 8% hits; AID 2624;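 active means GFP response vs DMSO above about 150%, limit read from the data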;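 further: median green fluorescence per well over all gated yeast cells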
AGP1 GFP CP2 = reconfirmed modulator of AGP1-GFP TOR reporter in yeast; S. cerevisiae AGP1-GFP strain, flow cytometry GFP, 3 h; 590 tested, under 10 active; percent response vs DMSO, % at 10 µM; shares compounds with LAP4-GFP MLPCN; AID 2643;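 active means over 150 percent of DMSO response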;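 further: median GFP channel fluorescence over all cells without mother daughter split; sample median GFP divided by mean DMSO control so 100% equals DMSO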
Yeast autofluor = compound is autofluorescent in yeast s288c cells; S. cerevisiae s288c, 520 nm autofluorescence, flow cytometry, 3 h; stronger effect = higher value; zero means same as solvent-only cells; 610 tested, under 10 active; fluorescence change (kMESF span) at 33 µM; AID 2757; shares compounds with LAP4-GFP MLPCN;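 active means fluorescence span over the dose series, or activity score, above about 33, limit read from the data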
s288c autofl DR = counter-screen for autofluorescence of TOR hits in yeast s288c; shares compounds with LAP4-GFP MLPCN; S. cerevisiae s288c parental, compound autofluorescence, flow cytometry, 3 h; fluorescence change (span) at 33 µM; 110 tested, under 10 active; AID 488829;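 active means fluorescence change span, or the activity score built from it, above 25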
TORC1 bypass = compounds blocking wildtype yeast growth but not TORC1 bypass cells | AID 504456 | shares compounds with LAP4-GFP MLPCN | growth rating (0-3) at 30 µM | 120 tested, under 10 active | S. cerevisiae BY4741 spot growth rating, 48-72 h; stronger effect = lower value;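 active means growth rating at most 1 for wild type yeast while the TORC1 bypass strain still grows fully, rated 3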
* marks the source's active call; other numbers are inactive results. Only some compounds are listed: those with a hit (about 0.92% of all), similar ones and a draw of the others.

Screening O=C1NC(=O)C(=O)N1 returned AGP1-GFP MLPCN 89, CIT2-GFP yeast 88, MEP2 TOR yeast 95, LAP4-GFP MLPCN 130 and RPL19A-GFP yeast 96.
Screening COc1ccccc1NC(=O)NC1(C(=O)N2CCCCC2)CCCCC1 returned AGP1-GFP MLPCN 87, CIT2-GFP yeast 104, MEP2 TOR yeast 100, LAP4-GFP MLPCN 78 and RPL19A-GFP yeast 91.
`CN1CCC(OC(=O)c2ccco2)CC1` gave AGP1-GFP MLPCN 105, CIT2-GFP yeast 104, MEP2 TOR yeast 97, LAP4-GFP MLPCN 104 and RPL19A-GFP yeast 102.
COc1ccc(C(=O)Nc2ccnn2C2CCN(C(=O)CCC(F)(F)F)CC2)cc1 was read as AGP1-GFP MLPCN 111, CIT2-GFP yeast 112, MEP2 TOR yeast 118, LAP4-GFP MLPCN 112 and RPL19A-GFP yeast 92.
Screening O=c1cc(C(F)(F)F)[nH]c2ccc(OC(F)(F)F)cc12 returned AGP1-GFP MLPCN 77, CIT2-GFP yeast 92, MEP2 TOR yeast 164, LAP4-GFP MLPCN 96, RPL19A-GFP yeast 65, LAP4-GFP pick2 97, MEP2 cherry2 103, RPL19A GFP CP2 103, CIT2 GFP CP2 104 and AGP1 GFP CP2 102.
`O=C(CSc1ccc(F)cc1)Nc1cccc(S(=O)(=O)N2CCOCC2)c1` gave AGP1-GFP MLPCN 112, CIT2-GFP yeast 87, MEP2 TOR yeast 102, LAP4-GFP MLPCN 170*, RPL19A-GFP yeast 87, LAP4-GFP pick2 102, MEP2 cherry2 98, RPL19A GFP CP2 100, CIT2 GFP CP2 107 and AGP1 GFP CP2 97.
Screening COc1ccc(N=Cc2nc(-c3ccco3)oc2O)cc1 returned AGP1-GFP MLPCN 87, CIT2-GFP yeast 87, MEP2 TOR yeast 97, LAP4-GFP MLPCN 120 and RPL19A-GFP yeast 92.
Screening Cc1cccc(OCCN2CSC(=S)N(C)C2)c1 returned AGP1-GFP MLPCN 103, CIT2-GFP yeast 83, MEP2 TOR yeast 99, LAP4-GFP MLPCN 160*, RPL19A-GFP yeast 84 and Yeast autofluor 0.3.
Screening Nc1nc(NCc2ccco2)nc(Nc2ccccc2)c1[N+](=O)[O-] returned AGP1-GFP MLPCN 100, CIT2-GFP yeast 101, MEP2 TOR yeast 96, LAP4-GFP MLPCN 94 and RPL19A-GFP yeast 97.
For O=C1ON=C(c2ccccc2)/C1=C/c1ccc(O)cc1 the results were AGP1-GFP MLPCN 90, CIT2-GFP yeast 113, MEP2 TOR yeast 95, LAP4-GFP MLPCN 116 and RPL19A-GFP yeast 100.
`O=S(=O)(/N=C(\Sc1ccc(Cl)cc1)c1ccccc1)c1ccccc1` gave AGP1-GFP MLPCN 93, CIT2-GFP yeast 82, MEP2 TOR yeast 88, LAP4-GFP MLPCN 214*, RPL19A-GFP yeast 83 and Yeast autofluor -2.2.
`CC1Cc2cc(/C(O)=C3/C(=O)C(=O)N(CCN4CCOCC4)C3c3ccc(N(C)C)cc3)ccc2O1` (stereo unspecified) gave AGP1-GFP MLPCN 108, CIT2-GFP yeast 107, MEP2 TOR yeast 119, LAP4-GFP MLPCN 93 and RPL19A-GFP yeast 101.
COC(=O)c1cc(-c2c(-c3ccc4c(c3)OCO4)noc2-c2ccsc2)cc([N+](=O)[O-])c1 was read as AGP1-GFP MLPCN 89, CIT2-GFP yeast 98, MEP2 TOR yeast 86, LAP4-GFP MLPCN 102 and RPL19A-GFP yeast 102.
CC(=O)c1ccc(N2CCN(C(=O)C3CCN(S(=O)(=O)c4ccc5c(c4)CC(C)N5C(C)=O)CC3)CC2)cc1 (stereo unspecified) was read as AGP1-GFP MLPCN 109, CIT2-GFP yeast 90, MEP2 TOR yeast 94, LAP4-GFP MLPCN 183*, RPL19A-GFP yeast 86, LAP4-GFP pick2 104, MEP2 cherry2 105, RPL19A GFP CP2 100, CIT2 GFP CP2 107 and AGP1 GFP CP2 99.
For CCN(C[C@H]1N[C@@](CC)(C(=O)OC)[C@H]2C(=O)N(Cc3ccccc3)C(=O)[C@@H]12)S(=O)(=O)c1ccc(C(C)(C)C)cc1 the results were AGP1-GFP MLPCN 99, CIT2-GFP yeast 95, MEP2 TOR yeast 93, LAP4-GFP MLPCN 96 and RPL19A-GFP yeast 96.
`Cc1cccn2c(=O)c(/C=C(\C#N)C(=O)NC3CCS(=O)(=O)C3)c(Oc3ccc(F)cc3)nc12` (stereo unspecified) gave AGP1-GFP MLPCN 103, CIT2-GFP yeast 103, MEP2 TOR yeast 92, LAP4-GFP MLPCN 98 and RPL19A-GFP yeast 99.
For Cc1cc(-c2csc(NC(=O)c3ccc(=O)[nH]c3)n2)c(C)n1Cc1ccco1 the results were AGP1-GFP MLPCN 106, CIT2-GFP yeast 90, MEP2 TOR yeast 87, LAP4-GFP MLPCN 152*, RPL19A-GFP yeast 91, LAP4-GFP pick2 99, MEP2 cherry2 110, RPL19A GFP CP2 101, CIT2 GFP CP2 96 and AGP1 GFP CP2 103.

Screens as filed in PubChem BioAssay.
